Results reported in PubChem BioAssay AID720650 (Broad Institute, 2013).
Values without a mark were called inactive. Activity calls are given as the source filed them. No rule for the calls is given here.

Assay: Biochemical counterscreen for C difficile toxins, absence of UDPG, inhibitor dose response (AID 720650)
Settings: series mostly up to 19.5 µM; activity change, negative = inhibition: at the top concentration

Structure (SMILES)	AC50	activity change, negative = inhibition
COc1cc(/C=C(\C#N)C(=O)Nc2ccc3c(c2)OCCO3)ccc1O	> 39 µM	
CCOc1cc(/C=N\n2nnnc2N)ccc1O		-0.253%
O=C(Cc1ccccc1)NNC(=S)NC(=O)c1cccnc1	> 39 µM	
CC(=O)Nc1ccc(OC(=O)Oc2ccc(NC(C)=O)cc2)cc1	> 39 µM	
CC1C(=O)NN=C1c1ccc([N+](=O)[O-])cc1 (centres undefined)		2.17%
CCOc1cc(NC(=S)NCC2CCCO2)c(OCC)cc1NC(=O)c1ccc(F)cc1 (centres undefined)		-2.79%
Cc1cccc(OCCC(=O)NCC(=O)Nc2cccc(C)c2C)c1	16.4 µM (active)	
CC1CCN(CCCn2c(=S)[nH]c3c(sc4ccccc43)c2=O)CC1	> 39 µM	
Cc1nc2ccccn2c1-c1ccnn1S(=O)(=O)c1ccc(F)cc1		-14.9%
O=C(NCCc1cccc(Cl)c1)c1ccc(Cl)c([N+](=O)[O-])c1		-6.18%
CNc1cncc(-c2ccc(O)cc2)n1	11.7 µM (active)	
CSc1nc(Cl)cc(Nc2ccc(O)cc2)n1		-7.48%
CCOC(=O)[C@H]1[C@H]2COc3ccc(OC)cc3[C@@H]2N2C(=O)CN(Cc3ccc(Cl)cc3)C(=O)[C@@]12C		-8.66%
Cc1[nH]c(=O)c(C#N)c2c1CCCC2		-9.64%
O=C(O)c1c(C(=O)O)c(-c2ccc(Br)cc2)n2c1CSC2		-10.2%
Cc1ccccc1COc1ccc2oc(C)c(C(=O)O)c2c1		-13.2%
O=C(CSc1nc2cc(Cl)ccc2s1)c1ccco1	> 39 µM	
C[C@@H]1C=C[C@](Cc2ccccc2)(C(=O)NCC2CC2)N1C(=O)c1ccccc1		-3.34%
C/C(=N\Nc1ccc([N+](=O)[O-])cc1)c1cccc(N)c1	1.42 µM (active)	
COCC(=O)N1CC[C@@H]2[C@H]1c1cc(-c3ccc(OC)cc3)ccc1N(C)[C@H]2CO	10.2 µM (active)	

Structure (SMILES)	AC50	activity change, negative = inhibition
O=C(C[C@H]1CC[C@@H]2[C@H](COC[C@@H](O)CN2C(=O)c2ccccn2)O1)NC1CCC1		-8.48%
Cc1[nH]nc(-c2ccc(O)cc2O)c1Oc1ccccc1	14.6 µM (active)	
COc1ccc(C(=O)N2CCOCC2)cc1S(=O)(=O)N1CCCc2ccccc21		-11.2%
COc1ccc(NC(=O)c2cc(S(=O)(=O)N3CCc4ccccc43)cn2C)cc1OC		12.5%
O=C(Cc1coc2cc(O)ccc12)NNC(=O)c1cccs1	> 39 µM	
O=C1NN=C2CCCCCCC12 (centres undefined)		-4.67%
Cc1ccc(C(=O)Nc2scc(-c3ccccc3)c2C(=O)O)cc1	9.56 µM (active)	
Oc1ccc2ccc3[nH]cnc3c2c1	18.5 µM (active)	
COc1c2ccc(C(=O)NCCCCc3ccccc3)cc2nn1C		-14%
CCC(=O)Nc1ccc2c(c1)OC[C@@H](C)N(C(=O)NC(C)C)C[C@@H](C)[C@@H](OC)CN(C)C2=O		0.233%
Cc1ccc(C)c2nc(Cl)c(C3NC(=O)c4ccccc4N3)cc12 (centres undefined)		-4.37%
COc1cc(C=NNC(=O)c2ccccc2-n2cccc2)ccc1O		2.55%
Cc1nc(S(=O)(=O)N(C)Cc2ccccc2)c(C#N)c(C)c1Cl		-9.25%
COc1ccccc1OCC(=O)Nc1ccc(-c2nnc(-c3ccco3)o2)cc1	> 39 µM	
c1ccc2[nH]c(-c3ccc4c(c3)OCO4)nc2c1		-21.3%
O=C(O)c1cccnc1SCc1ccccc1Cl		-15%
NC(=O)CC(NC(=O)c1ccccc1)c1ccc(NCCc2ccc(F)cc2)c([N+](=O)[O-])c1 (centres undefined)		-15.4%
O=C(CCn1c(=O)oc2cc(Cl)ccc21)Nc1ccc(O)cc1	4.49 µM (active)	
C[C@H](CO)N1C[C@H](C)[C@@H](CN(C)C(=O)Nc2ccc(C(F)(F)F)cc2)Oc2c(NS(=O)(=O)c3cn(C)cn3)cccc2C1=O	> 39 µM	
